# Only some compounds are listed: those with a hit (about 11% of all), similar ones and a draw of the others.
# Pf growth 96h = P. falciparum growth inhibition at 96 hour, primary screen for plastid delayed-death inhibitors | P. falciparum luciferase reporter growth, 96 h | Potency, µM (doses to about 28.7 µM), for the others: top-dose activity change, negative = inhibition, most hits filed as inhibitors | 6.9% of 320,000 active
#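 Readout is luminescence from an integrated firefly luciferase in P. falciparum. Red cells, 2% hematocrit and 0.05% parasitemia final, were cultured with compound through two parasite generations (96 hours) at 37 C, 5% CO2.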
# HCV inhibitor = blocks hepatitis C virus; 3.4% of 340,000 active; Huh7.5.1 HCVcc-Cre infection, luciferase reporter, 44 h; Potency, µM (titrated, usually from 41.8 µM), without a hit: at the highest dose activity change, negative = inhibition, actives largely listed as inhibitors
#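 Compounds are dispensed onto cells plated 4 h earlier at 1,000 per well, with HCVcc-Cre virus (about 0.5 moi) added next. Following 44 h of culture, luminescent signal is measured for 15 sec after 15 min with substrate at room temperature.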
# Pf growth 48h = inhibits P. falciparum growth in the first generation, 48 h. 5.9% of 310,000 active. AID 504832. P. falciparum luciferase growth in erythrocytes, 48 h. Potency, µM (highest dose often 28.7 µM), for inactives: at the top dose activity change, negative = inhibition, most hits filed as inhibitors
#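 Erythrocytes infected with P. falciparum carrying an integrated firefly luciferase reporter (2% hematocrit, 0.1% parasitemia final) were exposed to compounds in RPMI 1640 with 0.5% Albumax at 37 C, 5% CO2. Growth inhibition was scored as reduced luminescence.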
# AMA1-RON2 inh = AMA1-RON2 (P. falciparum) interaction inhibition | 0.2% of 360,000 active | Potency, µM (top dose mostly 58.2 µM), without a hit: at the top dose activity change, negative = inhibition, most hits filed as inhibitors | AlphaScreen AMA1-biotinylated RON2 peptide binding;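 also: 0% = vehicle wells and -100% = peptide control; nearly all actives have a fitted effect of over 45% in size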
#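 AMA1 (3D7) with his tag at 25 nM final met compounds first, then biotinylated RON2 peptide at 25 nM; detection used donor plus acceptor beads, 10 µg/mL apiece, read by AlphaScreen after 30 min at room temperature.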
# AmpC inh no detg = blocks E. coli AmpC beta-lactamase in detergent-free assay | P00811 | 0.52% of 330,000 active | AID 485341 | AmpC nitrocefin hydrolysis, absorbance 480 nm, 0.0001% Triton | Potency, µM (doses to about 57.1 µM), inactives show top-dose activity change, negative = inhibition, actives largely listed as inhibitors;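 also: plate controls were no compound for no effect and no enzyme for full effect; nearly all actives have a fitted effect of over 20% in size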
# Target sequence (P00811 whole entry, looked up): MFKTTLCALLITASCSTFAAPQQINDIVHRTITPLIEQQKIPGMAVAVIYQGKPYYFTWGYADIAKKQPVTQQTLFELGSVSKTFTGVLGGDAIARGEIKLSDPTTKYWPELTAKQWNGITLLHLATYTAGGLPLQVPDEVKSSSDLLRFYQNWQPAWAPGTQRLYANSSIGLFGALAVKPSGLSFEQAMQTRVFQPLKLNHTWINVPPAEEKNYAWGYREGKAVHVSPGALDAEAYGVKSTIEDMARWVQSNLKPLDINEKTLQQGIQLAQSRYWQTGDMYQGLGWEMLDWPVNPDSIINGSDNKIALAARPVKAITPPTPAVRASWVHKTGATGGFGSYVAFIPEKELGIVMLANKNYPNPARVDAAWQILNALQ
#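 AmpC (5.3 nM in the dispensed reagent) in 20 mM phosphate pH 7.0 with 0.01% (detergent screen) or 0.0001% Triton X-100 was preincubated with compounds for 15 min at room temperature. Nitrocefin was then added from an 800 uM solution, and hydrolysis was followed at 480 nm.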
# AmpC detergent = AmpC beta-lactamase inhibition with detergent present. AmpC hydrolysis of nitrocefin, absorbance 480 nm, 0.01% Triton. Potency, µM (highest dose often 114 µM), without a hit: at the top dose activity change, negative = inhibition, actives largely listed as inhibitors. 0.041% of 370,000 active;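 also: 0% = no-compound wells and -100% = no-enzyme wells; nearly all actives have a fitted effect of over 25% in size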
#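 20 mM phosphate pH 7.0 + 0.01% (detergent screen) or 0.0001% Triton X-100; 5.3 nM AmpC reagent; cpd preinc 15 min RT; nitrocefin (800 uM stock) to start; A480 q20 s × 4 min; Activity was normalised to no-enzyme and no-compound control wells.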
# Numbers without * were called inactive; ? = inconclusive; . = not tested or not shown; [ ] = another dose, or the depositor's remark. Calls follow the shape of the dose curve; as a rule, active = well fitted curve in the direction sought with a large enough effect; inconclusive = small, poorly fitted or top-dose-only effect, or another doubt; inactive = no such curve, though single readings can be large; an effect the other way counts as inactive or inconclusive. Unless noted, % is scaled to controls: 0 for no effect and ±100 for the full control effect; potency is read from the fitted curve at half-maximal effect.
SMILES,Pf growth 96h,HCV inhibitor,Pf growth 48h,AMA1-RON2 inh,AmpC inh no detg,AmpC detergent
O=C(NC(CSSCC(NC(=O)c1ccccc1)C(=O)O)C(=O)O)c1ccccc1 (centres undefined),43%,1.6µM*,29%,-4%,-5%,-2%
Cc1ccc2cccc(NC(=O)c3ccc(-c4ccc(Cl)cc4Cl)o3)c2n1,.,.,.,.,.,-5%
COc1ccc(Cl)cc1NC(=O)Nc1cccc([N+](=O)[O-])c1C,-14%,16µM*,?,0%,-20%,5%
O=C(CN(C(=O)c1ccccc1Cl)C1CCCCC1)Nc1ccc(Cl)c([N+](=O)[O-])c1,31%,?,13µM*,-17%,-19%,-8%
C#CCn1c(=NC(=O)c2ccc(S(=O)(=O)N3CCc4ccccc4C3)cc2)sc2cc(S(N)(=O)=O)ccc21,5.2µM*,-20%,?,-3%,-29%,-14%
CCOc1ccc(N(CC)C(=O)COc2cc(=O)n(CC)c3ccccc23)cc1,?,?,?,-11%,106%,-9%
Cc1sc2ncnc(N3CCC(C(=O)Nc4cc(S(C)(=O)=O)ccc4Cl)CC3)c2c1C,?,?,9.3µM*,3%,113%,?
O=C1CCSC2(C(=O)N(Cc3ccc(F)cc3)c3ccccc32)N1c1cccc(F)c1 (centres undefined),.,.,.,.,.,-2%
Cc1ccc(OCC(=O)NC2CCCC2)c(C)c1,0.93µM*,21%,36%,17%,-1%,?
Cc1cc(C)c(NC(=S)N(CCN(C)C)Cc2cccs2)c(C)c1,3.3µM*,10%,-27%,-21%,41%,0%
Cc1cc(C)c2sc(N(Cc3cccnc3)C(=O)CCS(=O)(=O)c3ccccc3)nc2c1,.,.,.,.,.,1%
COc1cccc(-c2nn(C)c3sc(C(=O)NCCCN(C)Cc4ccccc4)cc23)c1,57%,?,2.1µM*,?,64%,0%
COc1cccc(CNC(=O)CCn2c(=O)c3cccn3c3cccnc32)c1OC,.,.,.,.,.,16%
CCc1ccc(-c2cc(C)no2)cc1S(=O)(=O)N1CCN(c2ccccn2)CC1,?,?,?,-5%,14%,-2%
Cc1cc(OC(C)C(=O)NC2CCN(Cc3ccccc3)CC2)c2c(C)cc(=O)oc2c1 (centres undefined),?,?,?,-3%,87%,2%
CC(C)(C)C1CCc2c(sc3nc(-c4cc5cc(Br)ccc5oc4=O)[nH]c(=O)c23)C1 (centres undefined),.,.,.,.,.,17%
COc1ccc(CCNC(=O)c2nc(SCc3ccc(C)cc3)ncc2Cl)cc1OC,.,.,.,.,.,17%
CCN(CC)C(c1ccc(C)cc1)c1nnnn1C1CCCCC1 (centres undefined),-11%,35µM*,?,-2%,32%,3%
O=C(NCCO)c1cc2c([nH]c3ccccc32)c(-c2ccc(F)cc2)n1,15µM*,11µM*,?,-14%,-48%,-1%
COc1ccc(NC(=O)CNC(=O)c2nn(-c3ccc(OC)cc3OC)c(=O)c3ccccc23)c(OC)c1,3.3µM*,-3%,?,4%,129%,?
C/C(=N\Nc1nc(C)cc(-c2ccccc2)n1)c1cccc(N)c1,?,6.3µM*,?,71%,-6%,?
CC(=O)Nc1c(C)nn(-c2ccc([N+](=O)[O-])cc2)c1C,?,-30%,-22%,-6%,19%,1%
Cc1ccc(C(c2cc(Cl)c3cccnc3c2O)N2CCN(C)CC2)cc1 (centres undefined),?,?,4.1µM*,-2%,-32%,-4%
CCCn1c(=O)c2sccc2n2c(CCCC(=O)NCc3ccco3)nnc12,15µM*,6%,?,-18%,-16%,3%
CC(CCCN1CCCC1)Nc1ccnc2cc(Cl)ccc12 (centres undefined),.,?,.,-20%,.,.
SMILES,Pf growth 96h,HCV inhibitor,Pf growth 48h,AMA1-RON2 inh,AmpC inh no detg,AmpC detergent
CC(NC(=O)COc1cc(=O)n(C)c2ccccc12)c1ccc2c(c1)OCCO2 (centres undefined),8.3µM*,15%,14%,-4%,1%,1%
CCc1ccccc1N1C(=O)N(Cc2cc(=O)n3ccccc3n2)c2ccccc2S1(=O)=O,.,.,.,.,.,5%
CCN(CC)S(=O)(=O)c1ccc(OCC(=O)NCc2ccccc2)cc1,9.3µM*,0%,?,-4%,-2%,-11%
CC(=O)Nc1ccc(OC(C)=O)cc1,-14%,.,-3%,.,.,.
Cc1ccc(-c2c(C)n3c4c(=O)n(C)c(=O)n(C)c4nc3n2-c2cccc(O)c2)cc1,.,.,.,.,.,-2%
Cc1cnc(Nc2nc3ccccc3o2)nc1C(=O)Nc1cccc(C(F)(F)F)c1,29%,6.3µM*,?,90%,-29%,-17%
Clc1cccc(-c2ccc(/C=N/n3cnnc3)o2)c1Cl,-26%,7%,-1%,10%,-18%,-8%
Cc1ccc(S(=O)(=O)Nc2ccc(-n3cnnn3)cc2)cc1,12µM*,6%,6%,-7%,-34%,-3%
COc1ccc(C2CC(=O)c3cc(-c4nc(-c5cccc([N+](=O)[O-])c5)cs4)c(=O)n(-c4ccccc4C)c3C2)cc1 (centres undefined),.,.,.,.,.,-3%
COc1cc(NC(=O)C2CC(c3c(F)cccc3Cl)=NO2)cc(OC)c1OC (centres undefined),16%,25µM*,9%,-8%,12%,-12%
COc1cc(OC)c(C2C(C(=O)O)c3ccccc3C(=O)N2C)cc1OC (centres undefined),15µM*,9%,3%,2%,-19%,9%
COc1cc(NC(=O)Nc2nnc(N3CCCCCC3)s2)cc(OC)c1,.,.,.,.,.,0%
CC(C)C[C@H]1CNC(=S)N1C[C@H]1CCCN1C[C@H](Cc1ccccc1)N1C[C@H](Cc2ccc(O)cc2)N(CC2CCCCCC2)C1=S,.,.,.,8%,.,.
COC(=O)c1c(-c2cccs2)csc1NC(=O)c1ccc(C(C)C)cc1,.,.,.,.,.,20%
Cc1ccc(S(=O)(=O)N2CCOCC2)cc1C(=O)N1CCCC1,31%,?,12%,27%,-8%,-9%
CCNc1nc(NC(C)C)nc(N(C#N)CCOc2ccc(Cl)cc2Cl)n1,.,5µM*,?,-7%,-4%,?
CCOc1cc(N2CCOCC2)c(OCC)cc1NC(=O)c1c(-c2ccccc2Cl)noc1C,?,?,5.9µM*,?,138%,1%
CCOc1ccccc1N(C)C(=O)Cn1cnc2sc(C)c(S(=O)(=O)N3CCC(C)CC3)c2c1=O,.,.,.,.,.,9%

# Source: PubChem BioAssay
